Common to all, as to test: log2 fold change, soluble protein after heating vs DMSO (PISA); higher = thermal stabilisation; K562 cells, 10 uM, 30 min; active = over 0.2 and 3.5 SD of the protein, either way, in both replicates (recomputed)
Compound in experiment [1]: COC1=CC=C(C=C1)CN2C=CC3=C2C=C(C=C3)C(=O)NO
An outline of the steps:
(§1)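 K562 cells at 2×10^6 cells/mL were treated with 10 μM compound for 30 min. Aliquots were heated for 3 min across 48°C-58°C, pooled, and extracted in PBS with 0.5% NP-40 at 4°C; soluble protein was the supernatant after 21,000xg for 90 min. Soluble protein was quantified by TMTpro 16plex LC-MS/MS with channel sums equalised, and reported as log2 fold change in thermal stability against DMSO controls, with values from duplicates.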

Compound in a further experiment: CON(C)C(=O)N1N=C(c2cc(F)ccc2F)S[C@@]1(CCCN)c1ccccc1 [filanesib]
The essentials:
as §1

Compound in the next experiment: CO[C@H]1C[C@@H]2CC[C@@H](C)[C@@](O)(O2)C(=O)C(=O)N2CCCC[C@H]2C(=O)O[C@H]([C@H](C)C[C@@H]2CC[C@H](n3cnnn3)[C@H](OC)C2)CC(=O)[C@H](C)/C=C(\C)[C@@H](O)[C@@H](OC)C(=O)[C@H](C)C[C@H](C)/C=C/C=C/C=C/1C [zotarolimus]
An outline of the steps:
as §1

Compound in another experiment: COc1cc(C(=O)O)ccc1NC(=O)[C@@H]1N[C@@H](CC(C)(C)C)[C@](C#N)(c2ccc(Cl)cc2F)[C@H]1c1cccc(Cl)c1F [idasanutlin]
An outline of the steps: as §1

Compound in another experiment: COc1cc(Nc2ncc3c(n2)-c2ccc(Cl)cc2C(c2c(F)cccc2OC)=NC3)ccc1C(=O)O [alisertib]
The essentials:
as §1

Compound in experiment [2]: COc1cc2nc(-c3cc(F)ccc3O)nc(N[C@@H]3CNC[C@H]3C(C)(C)O)c2cc1OC
The essentials: as §1

Compound in another experiment: COc1cc2ncnc(Nc3ccc(F)c(Cl)c3)c2cc1OCCCN1CCOCC1 [gefitinib]
An outline of the steps:
as §1

Compound in experiment [3]: COc1cccc2cc(-c3nc([C@H]4CC[C@H](C(=O)O)CC4)n4ncnc(N)c34)[nH]c12
An outline of the steps:
as §1

Compound in another experiment: CS(=O)(=O)CCNCc1ccc(-c2ccc3ncnc(Nc4ccc(OCc5cccc(F)c5)c(Cl)c4)c3c2)o1 [lapatinib]
An outline of the steps:
as §1

Compound in another experiment: CS(=O)(=O)N1CCN(Cc2cc3nc(-c4cccc5[nH]ncc45)nc(N4CCOCC4)c3s2)CC1 [pictilisib]
The essentials: as §1

The full data set covers some 7,900 targets. This sample favours those with a hit. About 0.6% of all pairs of compound and target were hits. Unmarked numbers belong to inactive results.

Chain of UniProt Q9ULX3 (Q9ULX3 whole entry, looked up): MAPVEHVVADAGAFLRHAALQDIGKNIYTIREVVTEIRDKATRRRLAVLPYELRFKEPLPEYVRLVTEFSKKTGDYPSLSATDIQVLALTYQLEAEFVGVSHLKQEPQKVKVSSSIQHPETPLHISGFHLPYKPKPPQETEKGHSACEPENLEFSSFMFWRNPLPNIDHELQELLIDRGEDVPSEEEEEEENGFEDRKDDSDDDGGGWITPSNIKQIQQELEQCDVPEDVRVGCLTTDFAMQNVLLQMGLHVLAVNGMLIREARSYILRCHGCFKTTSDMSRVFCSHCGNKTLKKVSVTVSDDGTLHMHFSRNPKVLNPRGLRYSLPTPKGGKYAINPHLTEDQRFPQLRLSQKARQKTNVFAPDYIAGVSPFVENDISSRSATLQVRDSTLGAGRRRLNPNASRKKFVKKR
Chain of UniProt P49757 (P49757 whole entry, looked up): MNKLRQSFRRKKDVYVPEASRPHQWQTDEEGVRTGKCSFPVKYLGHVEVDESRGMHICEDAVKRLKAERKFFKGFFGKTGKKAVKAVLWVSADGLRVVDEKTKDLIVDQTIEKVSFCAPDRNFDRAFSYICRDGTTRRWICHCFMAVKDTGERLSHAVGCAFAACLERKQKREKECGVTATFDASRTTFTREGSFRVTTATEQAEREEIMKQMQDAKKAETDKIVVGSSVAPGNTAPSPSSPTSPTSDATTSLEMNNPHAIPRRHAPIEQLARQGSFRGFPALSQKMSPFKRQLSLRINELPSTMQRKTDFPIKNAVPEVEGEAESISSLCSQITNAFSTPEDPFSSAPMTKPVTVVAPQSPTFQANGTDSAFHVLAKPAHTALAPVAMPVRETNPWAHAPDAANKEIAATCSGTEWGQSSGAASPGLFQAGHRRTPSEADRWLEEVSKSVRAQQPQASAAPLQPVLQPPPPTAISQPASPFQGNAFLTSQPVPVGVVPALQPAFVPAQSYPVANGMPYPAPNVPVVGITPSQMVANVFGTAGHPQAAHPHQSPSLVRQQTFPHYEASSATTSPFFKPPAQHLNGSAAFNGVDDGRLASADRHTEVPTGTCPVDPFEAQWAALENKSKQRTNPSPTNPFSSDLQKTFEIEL
Chain of UniProt Q9Y314 (Q9Y314 whole entry, looked up): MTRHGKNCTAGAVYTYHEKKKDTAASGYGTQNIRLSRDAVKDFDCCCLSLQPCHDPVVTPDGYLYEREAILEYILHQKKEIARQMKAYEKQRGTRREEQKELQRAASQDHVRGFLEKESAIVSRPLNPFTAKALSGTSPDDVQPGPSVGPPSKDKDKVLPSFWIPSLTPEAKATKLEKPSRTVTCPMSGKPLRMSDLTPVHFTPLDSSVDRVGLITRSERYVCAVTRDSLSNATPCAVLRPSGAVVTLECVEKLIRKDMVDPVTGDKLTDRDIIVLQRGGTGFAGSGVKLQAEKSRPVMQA
Chain of UniProt Q13952 (Q13952 whole entry, looked up): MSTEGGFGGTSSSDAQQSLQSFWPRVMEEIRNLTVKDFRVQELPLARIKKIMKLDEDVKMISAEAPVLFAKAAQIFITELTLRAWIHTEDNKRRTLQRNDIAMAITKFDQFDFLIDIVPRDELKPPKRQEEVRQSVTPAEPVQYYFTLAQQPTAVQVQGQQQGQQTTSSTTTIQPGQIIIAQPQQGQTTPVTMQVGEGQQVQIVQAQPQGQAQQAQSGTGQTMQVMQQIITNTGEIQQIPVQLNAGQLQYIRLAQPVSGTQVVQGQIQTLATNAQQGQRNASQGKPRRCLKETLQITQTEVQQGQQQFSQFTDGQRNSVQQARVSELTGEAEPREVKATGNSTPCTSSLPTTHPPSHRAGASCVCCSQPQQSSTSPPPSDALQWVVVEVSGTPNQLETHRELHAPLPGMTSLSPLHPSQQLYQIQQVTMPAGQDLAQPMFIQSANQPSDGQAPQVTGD
Chain of UniProt Q9H000 (Q9H000 whole entry, looked up): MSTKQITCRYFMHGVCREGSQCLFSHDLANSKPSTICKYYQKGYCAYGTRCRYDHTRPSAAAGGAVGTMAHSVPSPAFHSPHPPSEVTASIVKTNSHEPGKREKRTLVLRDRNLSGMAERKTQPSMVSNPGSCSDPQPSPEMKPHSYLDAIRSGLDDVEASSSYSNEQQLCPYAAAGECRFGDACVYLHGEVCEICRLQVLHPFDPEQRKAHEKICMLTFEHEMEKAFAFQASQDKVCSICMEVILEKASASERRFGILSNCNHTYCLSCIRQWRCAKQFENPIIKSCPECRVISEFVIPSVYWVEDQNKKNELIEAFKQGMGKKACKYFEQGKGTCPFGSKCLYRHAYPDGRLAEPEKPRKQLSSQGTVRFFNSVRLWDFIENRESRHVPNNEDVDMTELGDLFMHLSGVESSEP
Chain of UniProt Q15003 (Q15003 whole entry, looked up): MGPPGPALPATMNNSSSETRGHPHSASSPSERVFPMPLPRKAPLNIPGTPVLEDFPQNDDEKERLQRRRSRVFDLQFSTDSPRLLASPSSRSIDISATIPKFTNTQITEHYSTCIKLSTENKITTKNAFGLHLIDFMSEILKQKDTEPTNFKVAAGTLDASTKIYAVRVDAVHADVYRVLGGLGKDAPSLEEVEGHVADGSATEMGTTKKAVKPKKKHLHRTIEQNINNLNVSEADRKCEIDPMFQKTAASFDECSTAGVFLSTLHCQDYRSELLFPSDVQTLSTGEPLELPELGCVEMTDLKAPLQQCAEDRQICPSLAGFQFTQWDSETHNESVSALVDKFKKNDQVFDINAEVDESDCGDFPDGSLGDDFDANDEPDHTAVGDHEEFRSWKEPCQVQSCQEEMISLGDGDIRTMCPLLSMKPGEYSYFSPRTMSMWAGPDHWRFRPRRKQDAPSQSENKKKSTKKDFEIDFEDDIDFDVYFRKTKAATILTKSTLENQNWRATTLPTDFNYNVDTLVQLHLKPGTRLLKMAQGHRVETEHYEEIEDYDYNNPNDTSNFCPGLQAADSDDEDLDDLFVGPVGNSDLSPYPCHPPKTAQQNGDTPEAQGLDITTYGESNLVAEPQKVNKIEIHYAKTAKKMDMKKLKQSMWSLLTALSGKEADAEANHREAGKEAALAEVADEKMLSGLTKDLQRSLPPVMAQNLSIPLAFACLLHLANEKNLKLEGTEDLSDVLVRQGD
Chain of UniProt P20585 (P20585 whole entry, looked up): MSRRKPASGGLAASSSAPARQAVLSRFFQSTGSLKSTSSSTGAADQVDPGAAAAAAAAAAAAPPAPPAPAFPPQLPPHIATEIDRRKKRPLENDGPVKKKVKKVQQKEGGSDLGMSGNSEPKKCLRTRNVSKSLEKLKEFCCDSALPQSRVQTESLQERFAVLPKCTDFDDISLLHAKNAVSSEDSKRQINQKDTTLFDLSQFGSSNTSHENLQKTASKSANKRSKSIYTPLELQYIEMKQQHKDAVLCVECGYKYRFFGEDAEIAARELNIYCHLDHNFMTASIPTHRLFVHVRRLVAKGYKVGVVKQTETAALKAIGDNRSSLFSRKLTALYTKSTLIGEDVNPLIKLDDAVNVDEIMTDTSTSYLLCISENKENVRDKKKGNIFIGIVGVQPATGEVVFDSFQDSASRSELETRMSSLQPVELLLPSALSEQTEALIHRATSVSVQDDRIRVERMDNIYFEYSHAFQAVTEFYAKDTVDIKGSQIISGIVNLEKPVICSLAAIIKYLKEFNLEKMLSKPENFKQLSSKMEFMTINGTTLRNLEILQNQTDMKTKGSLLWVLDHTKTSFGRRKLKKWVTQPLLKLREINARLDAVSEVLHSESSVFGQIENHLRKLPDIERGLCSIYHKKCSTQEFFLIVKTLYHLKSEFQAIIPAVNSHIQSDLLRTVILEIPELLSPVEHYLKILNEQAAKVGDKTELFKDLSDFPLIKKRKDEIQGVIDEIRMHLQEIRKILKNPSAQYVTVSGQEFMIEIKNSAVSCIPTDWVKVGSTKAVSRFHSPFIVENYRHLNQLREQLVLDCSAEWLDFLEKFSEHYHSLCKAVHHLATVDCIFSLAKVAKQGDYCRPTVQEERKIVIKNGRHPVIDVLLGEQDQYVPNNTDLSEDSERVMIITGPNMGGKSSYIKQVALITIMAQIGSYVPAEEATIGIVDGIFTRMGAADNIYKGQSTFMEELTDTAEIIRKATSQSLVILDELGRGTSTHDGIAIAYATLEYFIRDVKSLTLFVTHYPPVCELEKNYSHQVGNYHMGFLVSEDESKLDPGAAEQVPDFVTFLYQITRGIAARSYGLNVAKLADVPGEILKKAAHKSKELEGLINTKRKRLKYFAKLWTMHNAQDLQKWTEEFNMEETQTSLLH
Chain of UniProt P49321 (P49321 whole entry, looked up): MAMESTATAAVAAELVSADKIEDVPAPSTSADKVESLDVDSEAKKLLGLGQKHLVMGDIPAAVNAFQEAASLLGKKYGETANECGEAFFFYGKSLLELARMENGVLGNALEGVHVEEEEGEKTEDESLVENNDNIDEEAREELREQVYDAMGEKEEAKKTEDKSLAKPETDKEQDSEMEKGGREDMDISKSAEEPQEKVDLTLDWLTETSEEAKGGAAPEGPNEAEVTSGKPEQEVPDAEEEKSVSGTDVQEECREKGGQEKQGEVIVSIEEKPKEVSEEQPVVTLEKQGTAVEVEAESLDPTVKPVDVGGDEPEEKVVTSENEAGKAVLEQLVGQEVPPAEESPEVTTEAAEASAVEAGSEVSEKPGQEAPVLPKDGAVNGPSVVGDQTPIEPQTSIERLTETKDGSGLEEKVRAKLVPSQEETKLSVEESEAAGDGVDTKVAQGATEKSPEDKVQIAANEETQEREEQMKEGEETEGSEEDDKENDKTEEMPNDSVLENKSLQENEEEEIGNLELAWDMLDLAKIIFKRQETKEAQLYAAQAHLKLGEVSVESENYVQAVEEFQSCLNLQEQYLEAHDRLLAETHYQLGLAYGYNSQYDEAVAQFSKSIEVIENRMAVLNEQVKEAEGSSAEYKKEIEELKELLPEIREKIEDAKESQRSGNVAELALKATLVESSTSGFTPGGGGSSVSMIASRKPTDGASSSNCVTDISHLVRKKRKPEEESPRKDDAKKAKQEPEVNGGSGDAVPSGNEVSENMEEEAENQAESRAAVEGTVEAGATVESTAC

Consider NDUFS4 (UniProt O43181), for which the log2 fold change in experiment [1] is -0.018; with filanesib, -0.019; with zotarolimus it was -0.022; with idasanutlin, 0.035; in the experiment with alisertib, -0.074; in experiment [2] it was -0.077. Further, the log2 fold change with gefitinib is -0.008; in experiment [3] it was 0.036; with lapatinib it was 0.029; with pictilisib it was -0.122.

As to NOP53 (UniProt Q9NZM5), the log2 fold change in experiment [1] was -0.111; in the experiment with filanesib, 0.533; with zotarolimus, -0.008; with idasanutlin, 0.365; with alisertib, -0.1; in experiment [2], 0.037. The log2 fold change is -0.127 with gefitinib, -0.207 in experiment [3], 0.163 with lapatinib and -0.335 with pictilisib.

Turning to MRPS24 (UniProt Q96EL2), the log2 fold change in experiment [1] is -0.153; with filanesib it was 0.047; with zotarolimus, 0.088; with idasanutlin, -0.134; with alisertib, -0.104; in experiment [2] it was 0.096. Besides, the log2 fold change was -0.056 with gefitinib, -0.014 in experiment [3], 0.047 with lapatinib and -0.174 in the experiment with pictilisib.

In the case of MTOR (UniProt P42345), the log2 fold change in experiment [1] is 0.002; with filanesib it was -0.112; with zotarolimus it was -0.308 (active); in the experiment with idasanutlin, -0.09; with alisertib, -0.017; in [2], -0.012. Besides, the log2 fold change is -0.018 with gefitinib, -0.019 in experiment [3], 0.014 with lapatinib and 0.019 with pictilisib.

Regarding MKRN2 (UniProt Q9H000), the log2 fold change is 0.024 in [1]; 0.137 with filanesib; -0.035 with zotarolimus; 0.147 in the experiment with idasanutlin; -0.009 in the experiment with alisertib; 0.101 in [2]. The log2 fold change is -0.099 with gefitinib, -0.079 in [3], -0.027 with lapatinib and 0.03 in the experiment with pictilisib.

As to NOB1 (UniProt Q9ULX3), the log2 fold change in [1] is 0.16; with filanesib, 0.001; in the experiment with zotarolimus, 0.026; in the experiment with idasanutlin it was 0.068; with alisertib, -0.14; in [2], 0.044. The log2 fold change with gefitinib is 0.01; in [3] it was -0.13; in the experiment with lapatinib, 0.045; with pictilisib, -0.042.

For MRPS15 (UniProt P82914), the log2 fold change was 0.041 in experiment [1]; 0.145 in the experiment with filanesib; 0.095 with zotarolimus; -0.265 in the experiment with idasanutlin; -0.024 in the experiment with alisertib; 0.016 in experiment [2]. Besides, the log2 fold change was -0.054 with gefitinib, 0.024 in experiment [3], 0.08 with lapatinib and -0.13 with pictilisib.

As for NUMA1 (UniProt Q14980), the log2 fold change was 0.002 in experiment [1]; 0.266 in the experiment with filanesib; 0.13 in the experiment with zotarolimus; 0.07 with idasanutlin; -0.088 in the experiment with alisertib; -0.223 in experiment [2]. The log2 fold change in the experiment with gefitinib was -0.001; in [3], -0.247; with lapatinib it was 0.062; with pictilisib, 0.021.

NCAPH (UniProt Q15003): the log2 fold change in [1] was -0.03; with filanesib, 0.018; with zotarolimus it was 0.024; in the experiment with idasanutlin it was -0.046; in the experiment with alisertib it was 0.016; in [2] it was 0.092. For the same target, the log2 fold change is 0 in the experiment with gefitinib, -0.065 in [3], -0.021 with lapatinib and 0.062 in the experiment with pictilisib.

For the target NASP (UniProt P49321), the log2 fold change was 0.01 in experiment [1]; -0.009 with filanesib; 0.05 in the experiment with zotarolimus; -0.021 with idasanutlin; -0.03 in the experiment with alisertib; 0.029 in [2]. In addition, the log2 fold change with gefitinib is 0.001; in experiment [3], -0.023; with lapatinib it was -0.023; in the experiment with pictilisib it was 0.007.

NUMB (UniProt P49757): the log2 fold change in experiment [1] was -0.051; with filanesib, 0.074; in the experiment with zotarolimus it was 0.015; with idasanutlin it was 0; in the experiment with alisertib it was -0.064; in [2] it was 0.04. The log2 fold change is 0.027 with gefitinib, -0.017 in experiment [3], 0.012 in the experiment with lapatinib and 0.076 with pictilisib.

With NFYC (UniProt Q13952), the log2 fold change in experiment [1] was -0.026; in the experiment with filanesib, -0.023; with zotarolimus, 0.004; in the experiment with idasanutlin it was -0.065; with alisertib, -0.036; in experiment [2], 0.017. Further, the log2 fold change with gefitinib is -0.018; in [3] it was 0.127; with lapatinib it was 0.033; with pictilisib, 0.092.

On to NOSIP (UniProt Q9Y314), for which the log2 fold change in experiment [1] was -0.069; in the experiment with filanesib it was 0.143; with zotarolimus, -0.018; in the experiment with idasanutlin, 0.029; with alisertib, 0.166; in experiment [2] it was 0.174. Besides, the log2 fold change is 0.156 with gefitinib, -0.053 in [3], -0.046 in the experiment with lapatinib and -0.067 with pictilisib.

As for MSH3 (UniProt P20585), the log2 fold change in [1] was -0.074; with filanesib it was 0.005; with zotarolimus it was 0.036; with idasanutlin, -0.004; with alisertib it was 0.008; in experiment [2] it was 0.093. Besides, the log2 fold change in the experiment with gefitinib is 0.005; in experiment [3], 0; in the experiment with lapatinib it was 0.042; in the experiment with pictilisib it was -0.006.

For the target NCAPG (UniProt Q9BPX3), the log2 fold change is 0.079 in [1]; -0.018 with filanesib; 0.054 with zotarolimus; -0.064 with idasanutlin; 0.03 with alisertib; 0.038 in [2]. Besides, the log2 fold change is 0.022 with gefitinib, -0.116 in experiment [3], 0 in the experiment with lapatinib and 0.071 in the experiment with pictilisib.

(Values after the supplement of paper PMC10849652.)
